This note sets out measurements from paper PMC7862700, “An all-to-all approach to the identification of sequence-specific readers for epigenetic DNA modifications on cytosine”.

What all share (test): DAPPL (digital affinity profiling via proximity ligation, sequencing); 10 mM Tris-HCl pH 7.5, 50 mM NaCl, 1 mM DTT, 4% glycerol, room temperature, 30 min; GST-TFs on glutathione beads, 16-mer random dsDNA library, 0.1% formaldehyde crosslink after washing; high values mean tight binding
The target of one assay is T1, FEV (Homo sapiens, UniProt Q99581 1-238).
T1 sequence: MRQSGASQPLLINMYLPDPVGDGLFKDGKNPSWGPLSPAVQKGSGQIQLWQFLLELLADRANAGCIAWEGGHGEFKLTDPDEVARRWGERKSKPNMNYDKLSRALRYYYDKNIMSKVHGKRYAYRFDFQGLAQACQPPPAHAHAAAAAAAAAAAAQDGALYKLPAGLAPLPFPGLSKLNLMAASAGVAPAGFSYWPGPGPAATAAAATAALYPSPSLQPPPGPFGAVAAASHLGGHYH
The conditions noted are these: protein: recombinant; tags: N-terminal GST; dsDNA, one strand shown. A digest of the protocol: (§1)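 Binding signal is given per hexamer as its read frequency for a factor divided by its frequency in the tag-only sample. GST-fused human transcription factors were expressed in yeast, captured on glutathione beads, barcoded with DNA and pooled with that sample, then incubated with 200 nmole of a 16-mer random double-stranded DNA library in Tris/NaCl/DTT/glycerol buffer for 30 min at room temperature. The pools were then washed, crosslinked, proximity-ligated, amplified by PCR and sequenced on an Illumina NextSeq500.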

The next assay has as its target ETV5 (Homo sapiens, UniProt P41161 1-510). The conditions noted are these: protein: recombinant; tags: N-terminal GST; dsDNA, one strand shown. A digest of the protocol:
as §1

The target in the next assay is T2, SPIC (Homo sapiens, UniProt Q8N5J4 1-248).
T2 sequence: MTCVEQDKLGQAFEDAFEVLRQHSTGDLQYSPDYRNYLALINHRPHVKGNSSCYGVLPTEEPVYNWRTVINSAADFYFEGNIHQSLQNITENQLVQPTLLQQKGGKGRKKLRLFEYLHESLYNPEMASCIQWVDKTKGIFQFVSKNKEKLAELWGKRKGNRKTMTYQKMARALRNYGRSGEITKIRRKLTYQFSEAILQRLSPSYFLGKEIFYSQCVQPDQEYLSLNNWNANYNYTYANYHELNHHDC
The conditions noted are these: protein: recombinant; tags: N-terminal GST; dsDNA, one strand shown. A digest of the protocol:
as §1

In another assay the target is ELF4 (Homo sapiens, UniProt Q99607 1-663). The conditions noted are these: protein: recombinant; tags: N-terminal GST; dsDNA, one strand shown. The method in brief:
as §1

The target of a further assay is T3, ELK4 (Homo sapiens, UniProt P28324-2 1-405).
T3 sequence: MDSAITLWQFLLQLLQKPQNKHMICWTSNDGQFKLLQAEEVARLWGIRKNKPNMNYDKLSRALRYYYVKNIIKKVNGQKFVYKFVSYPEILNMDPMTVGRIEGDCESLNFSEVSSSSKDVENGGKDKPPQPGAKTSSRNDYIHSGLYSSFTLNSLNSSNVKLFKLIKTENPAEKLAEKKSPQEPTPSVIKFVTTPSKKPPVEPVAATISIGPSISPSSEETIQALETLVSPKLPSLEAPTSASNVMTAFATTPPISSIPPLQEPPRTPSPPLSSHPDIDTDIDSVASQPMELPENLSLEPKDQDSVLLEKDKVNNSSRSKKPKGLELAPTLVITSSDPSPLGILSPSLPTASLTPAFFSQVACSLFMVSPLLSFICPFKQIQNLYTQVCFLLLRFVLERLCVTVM
The conditions noted are these: protein: recombinant; tags: N-terminal GST; dsDNA, one strand shown. The method in brief:
as §1

For the next assay, the target named is T4, ETV2 (Homo sapiens, UniProt O00321 1-342).
T4 sequence: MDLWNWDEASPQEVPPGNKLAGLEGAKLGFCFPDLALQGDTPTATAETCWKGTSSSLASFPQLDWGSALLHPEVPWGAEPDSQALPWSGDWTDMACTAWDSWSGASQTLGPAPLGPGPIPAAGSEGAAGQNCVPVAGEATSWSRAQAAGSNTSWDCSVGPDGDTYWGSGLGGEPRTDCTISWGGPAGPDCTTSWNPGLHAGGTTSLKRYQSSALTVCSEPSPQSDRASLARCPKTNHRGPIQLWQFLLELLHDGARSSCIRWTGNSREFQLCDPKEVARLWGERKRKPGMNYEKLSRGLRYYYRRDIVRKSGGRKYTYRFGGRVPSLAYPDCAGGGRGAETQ
The note with it: protein: recombinant; tags: N-terminal GST; dsDNA, one strand shown. The method in brief:
as §1

A further assay concerns the target T5, ELF3 (Homo sapiens, UniProt P78545 1-371).
T5 sequence: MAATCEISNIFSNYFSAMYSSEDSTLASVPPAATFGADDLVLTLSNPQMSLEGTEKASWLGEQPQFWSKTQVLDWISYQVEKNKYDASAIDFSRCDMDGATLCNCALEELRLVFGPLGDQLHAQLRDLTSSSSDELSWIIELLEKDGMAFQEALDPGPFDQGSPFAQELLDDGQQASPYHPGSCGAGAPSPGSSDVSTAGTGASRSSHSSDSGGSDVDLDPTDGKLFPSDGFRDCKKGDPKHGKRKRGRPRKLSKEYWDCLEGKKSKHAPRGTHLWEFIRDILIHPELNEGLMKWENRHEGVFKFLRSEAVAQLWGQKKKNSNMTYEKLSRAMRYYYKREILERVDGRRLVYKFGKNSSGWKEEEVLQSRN
The note with it: protein: recombinant; tags: N-terminal GST; dsDNA, one strand shown. A digest of the protocol: as §1

For the next assay, the target named is CRX (Homo sapiens, UniProt O43186 1-299). The note with it: protein: recombinant; tags: N-terminal GST; dsDNA, one strand shown. A digest of the protocol: as §1
Sequence of CRX (O43186 whole entry): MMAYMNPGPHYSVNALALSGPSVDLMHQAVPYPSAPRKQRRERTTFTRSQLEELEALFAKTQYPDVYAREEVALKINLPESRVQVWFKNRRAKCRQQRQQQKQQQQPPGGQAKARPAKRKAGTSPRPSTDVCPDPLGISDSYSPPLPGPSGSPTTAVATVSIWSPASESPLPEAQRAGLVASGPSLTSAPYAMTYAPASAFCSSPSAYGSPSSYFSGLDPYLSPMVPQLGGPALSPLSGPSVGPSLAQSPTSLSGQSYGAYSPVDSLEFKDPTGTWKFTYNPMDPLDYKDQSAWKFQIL
The next assay deals with ETV1 (Homo sapiens, UniProt P50549 1-477). The conditions noted are these: protein: recombinant; tags: N-terminal GST; dsDNA, one strand shown. The method in brief: as §1
Sequence of ETV1 (P50549 whole entry): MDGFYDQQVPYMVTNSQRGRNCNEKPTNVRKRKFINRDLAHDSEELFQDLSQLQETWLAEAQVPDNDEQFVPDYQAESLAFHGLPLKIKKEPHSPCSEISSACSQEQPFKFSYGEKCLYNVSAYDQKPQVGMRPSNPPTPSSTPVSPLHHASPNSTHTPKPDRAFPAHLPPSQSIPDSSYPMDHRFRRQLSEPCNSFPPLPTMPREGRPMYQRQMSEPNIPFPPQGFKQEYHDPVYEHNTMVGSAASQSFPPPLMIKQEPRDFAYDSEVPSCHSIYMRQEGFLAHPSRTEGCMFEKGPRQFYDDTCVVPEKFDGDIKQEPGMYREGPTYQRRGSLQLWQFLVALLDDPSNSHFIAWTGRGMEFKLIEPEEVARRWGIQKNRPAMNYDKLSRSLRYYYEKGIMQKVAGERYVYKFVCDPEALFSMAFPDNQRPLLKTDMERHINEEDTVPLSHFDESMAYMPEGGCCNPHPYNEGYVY
Another assay concerns the target HSF1 (Homo sapiens, UniProt Q00613 1-529). The conditions noted are these: protein: recombinant; tags: N-terminal GST; chain copies: 3; dsDNA, one strand shown. The method in brief: as §1

Sequence of HSF1 (Q00613 whole entry): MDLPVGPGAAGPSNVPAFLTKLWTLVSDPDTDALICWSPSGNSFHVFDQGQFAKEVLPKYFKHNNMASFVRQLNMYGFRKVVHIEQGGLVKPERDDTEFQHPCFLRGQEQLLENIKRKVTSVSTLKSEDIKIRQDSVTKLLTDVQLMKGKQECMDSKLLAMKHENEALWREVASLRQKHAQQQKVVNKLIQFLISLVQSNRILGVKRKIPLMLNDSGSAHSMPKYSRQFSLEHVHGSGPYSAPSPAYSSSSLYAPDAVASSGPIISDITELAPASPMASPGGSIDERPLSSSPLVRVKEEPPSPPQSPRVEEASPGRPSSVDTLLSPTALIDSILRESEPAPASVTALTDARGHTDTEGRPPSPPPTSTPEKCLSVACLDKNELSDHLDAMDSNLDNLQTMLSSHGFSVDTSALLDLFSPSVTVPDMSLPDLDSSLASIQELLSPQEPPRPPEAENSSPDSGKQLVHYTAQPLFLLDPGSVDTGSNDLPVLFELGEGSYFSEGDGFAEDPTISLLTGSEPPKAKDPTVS
Sequence of ETV5 (P41161 whole entry): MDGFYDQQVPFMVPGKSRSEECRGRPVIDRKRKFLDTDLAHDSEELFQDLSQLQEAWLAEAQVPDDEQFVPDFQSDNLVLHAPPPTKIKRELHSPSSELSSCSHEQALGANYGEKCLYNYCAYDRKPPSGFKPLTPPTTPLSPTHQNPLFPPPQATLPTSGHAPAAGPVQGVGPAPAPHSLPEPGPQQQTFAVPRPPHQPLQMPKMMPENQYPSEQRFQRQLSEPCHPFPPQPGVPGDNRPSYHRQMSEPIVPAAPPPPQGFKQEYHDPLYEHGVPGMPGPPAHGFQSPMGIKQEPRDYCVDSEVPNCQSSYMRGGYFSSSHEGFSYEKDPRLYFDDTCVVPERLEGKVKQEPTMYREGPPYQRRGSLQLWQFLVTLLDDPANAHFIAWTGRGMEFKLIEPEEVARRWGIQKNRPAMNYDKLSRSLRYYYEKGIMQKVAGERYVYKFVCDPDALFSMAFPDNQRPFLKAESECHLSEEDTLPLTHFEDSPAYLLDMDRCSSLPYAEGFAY
Sequence of ELF4 (Q99607 whole entry): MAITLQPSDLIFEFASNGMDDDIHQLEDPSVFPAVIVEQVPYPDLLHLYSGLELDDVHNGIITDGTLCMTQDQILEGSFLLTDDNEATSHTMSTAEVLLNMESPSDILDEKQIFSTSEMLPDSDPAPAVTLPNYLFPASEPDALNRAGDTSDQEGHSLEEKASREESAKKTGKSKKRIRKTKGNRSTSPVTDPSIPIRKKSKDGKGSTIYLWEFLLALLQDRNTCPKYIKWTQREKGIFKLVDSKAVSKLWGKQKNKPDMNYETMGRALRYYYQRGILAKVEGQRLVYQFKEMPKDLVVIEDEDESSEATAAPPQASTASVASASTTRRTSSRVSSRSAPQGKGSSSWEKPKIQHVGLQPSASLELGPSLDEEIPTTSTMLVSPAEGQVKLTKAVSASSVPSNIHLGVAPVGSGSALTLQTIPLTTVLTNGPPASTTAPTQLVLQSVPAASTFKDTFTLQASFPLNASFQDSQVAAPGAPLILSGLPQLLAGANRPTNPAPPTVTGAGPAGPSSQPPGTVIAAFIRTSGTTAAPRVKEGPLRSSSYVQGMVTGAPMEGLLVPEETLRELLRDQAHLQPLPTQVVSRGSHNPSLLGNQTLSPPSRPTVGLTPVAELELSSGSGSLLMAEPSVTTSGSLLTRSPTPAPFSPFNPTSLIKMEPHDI

Regarding TACGGA, the binding signal with FEV was 1.26 fold enrichment (6-mer frequency, TF over GST control); with ETV5, 1.34 fold enrichment (6-mer frequency, TF over GST control); with SPIC, 1.21 fold enrichment (6-mer frequency, TF over GST control); in the assay with ELF4 it was 1.25 fold enrichment (6-mer frequency, TF over GST control); in the assay with ELK4, 1.15 fold enrichment (6-mer frequency, TF over GST control); in the assay with ETV2, 1.42 fold enrichment (6-mer frequency, TF over GST control). For the same sequence, the binding signal with ELF3 was 1.42 fold enrichment (6-mer frequency, TF over GST control); with CRX, 1 fold enrichment (6-mer frequency, TF over GST control); with ETV1, 1.39 fold enrichment (6-mer frequency, TF over GST control).

AAACGG: the binding signal with FEV is 1.42 fold enrichment (6-mer frequency, TF over GST control); in the assay with ETV5 it was 1.27 fold enrichment (6-mer frequency, TF over GST control); in the assay with SPIC, 1.19 fold enrichment (6-mer frequency, TF over GST control); with ELF4, 1.23 fold enrichment (6-mer frequency, TF over GST control); with ELK4 it was 1.19 fold enrichment (6-mer frequency, TF over GST control); with ETV2, 1.22 fold enrichment (6-mer frequency, TF over GST control). Further, the binding signal was 1.28 fold enrichment (6-mer frequency, TF over GST control) in the assay with ELF3; 1.01 fold enrichment (6-mer frequency, TF over GST control) with CRX; 1.27 fold enrichment (6-mer frequency, TF over GST control) with ETV1.

Regarding CCATCA, the binding signal was 1.13 fold enrichment (6-mer frequency, TF over GST control) with FEV; 1.23 fold enrichment (6-mer frequency, TF over GST control) with ETV5; 1.09 fold enrichment (6-mer frequency, TF over GST control) in the assay with SPIC; 1.2 fold enrichment (6-mer frequency, TF over GST control) in the assay with ELF4; 1.24 fold enrichment (6-mer frequency, TF over GST control) with ELK4; 1.11 fold enrichment (6-mer frequency, TF over GST control) with ETV2. Besides, the binding signal in the assay with ELF3 is 1.28 fold enrichment (6-mer frequency, TF over GST control); with CRX, 1.04 fold enrichment (6-mer frequency, TF over GST control); with ETV1, 1.13 fold enrichment (6-mer frequency, TF over GST control).

Take CCTAGA: the binding signal was 1.01 fold enrichment (6-mer frequency, TF over GST control) with ETV5; 1.88 fold enrichment (6-mer frequency, TF over GST control) with HSF1; 1.07 fold enrichment (6-mer frequency, TF over GST control) with ELK4; 1.12 fold enrichment (6-mer frequency, TF over GST control) with ELF3; 1.22 fold enrichment (6-mer frequency, TF over GST control) with CRX.

Consider GGCTTA, for which the binding signal in the assay with FEV was 1.08 fold enrichment (6-mer frequency, TF over GST control); with ETV5 it was 1.03 fold enrichment (6-mer frequency, TF over GST control); in the assay with HSF1, 2.04 fold enrichment (6-mer frequency, TF over GST control); with ELK4 it was 1.16 fold enrichment (6-mer frequency, TF over GST control); with ELF3, 1.14 fold enrichment (6-mer frequency, TF over GST control); with CRX, 3.34 fold enrichment (6-mer frequency, TF over GST control). For the same sequence, the binding signal with ETV1 is 1.11 fold enrichment (6-mer frequency, TF over GST control).

On to CGCTCA, for which the binding signal in the assay with FEV was 1.13 fold enrichment (6-mer frequency, TF over GST control); with ETV5 it was 1.19 fold enrichment (6-mer frequency, TF over GST control); with SPIC, 1.06 fold enrichment (6-mer frequency, TF over GST control); in the assay with ELF4 it was 1.24 fold enrichment (6-mer frequency, TF over GST control); with ELK4, 1.32 fold enrichment (6-mer frequency, TF over GST control); with ETV2, 1.26 fold enrichment (6-mer frequency, TF over GST control). The binding signal in the assay with ELF3 is 1.16 fold enrichment (6-mer frequency, TF over GST control); with CRX, 1.2 fold enrichment (6-mer frequency, TF over GST control); with ETV1 it was 1.13 fold enrichment (6-mer frequency, TF over GST control).

Take GGCATT: the binding signal with FEV is 1.04 fold enrichment (6-mer frequency, TF over GST control); in the assay with ETV5, 1.05 fold enrichment (6-mer frequency, TF over GST control); with HSF1, 1.12 fold enrichment (6-mer frequency, TF over GST control); with ELK4, 1.08 fold enrichment (6-mer frequency, TF over GST control); with ETV2 it was 1.02 fold enrichment (6-mer frequency, TF over GST control); with CRX it was 1.29 fold enrichment (6-mer frequency, TF over GST control). Also, the binding signal with ETV1 was 1.1 fold enrichment (6-mer frequency, TF over GST control).
